Data reported in PubChem BioAssay AID889 (National Center for Advancing Translational Sciences (NCATS), 2007).
The whole screen tested about 75,000 compounds, of which about 15 (0.02%) were called active. Roughly 3% stayed inconclusive and do not appear here. The call rests on the fitted dose curve; in most records, active means well fitted inhibition curve with a large enough effect in the main read-out, with a control signal flat (not every such curve was filed as active); inconclusive means small, poorly fitted or top-dose-only effect, or a change in a side signal; inactive means flat fitted curve, though single readings scatter. Only a selection was taken, and actives are over-represented in it overall. Square brackets hold non-standard residues; d marks the D form. Side chains are listed from the residue outwards. Peptide text beside a SMILES is read from it. * marks the point of attachment. X1 = CCC(C)C(N)C1=NC(C(=O)*)CS1; Orn = NCCC[CH](N)C(=O)O
Potency means the concentration at half of the fitted maximal effect.
Wherever activity change, negative = inhibition is given: % of control where 0% means no effect.

The compounds below were run against Caspase-7 (Homo sapiens) (UniProt P55210) (assay: qHTS Assay for Allosteric/Competitive Inhibitors of Caspase-7). Conditions: recombinant caspase-7, Ac-DEVD-AFC fluorescence rate; series mostly up to 57.5 µM; activity change, negative = inhibition: at the top concentration.
Chain of Caspase-7 (Homo sapiens) (P55210 24-198 limits assumed): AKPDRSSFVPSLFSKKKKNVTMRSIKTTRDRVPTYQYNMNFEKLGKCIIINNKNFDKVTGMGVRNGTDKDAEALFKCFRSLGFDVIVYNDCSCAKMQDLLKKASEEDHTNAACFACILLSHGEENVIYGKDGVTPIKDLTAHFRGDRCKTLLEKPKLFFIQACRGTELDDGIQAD
Chain of Caspase-7 (Homo sapiens) (P55210 207-303 limits assumed): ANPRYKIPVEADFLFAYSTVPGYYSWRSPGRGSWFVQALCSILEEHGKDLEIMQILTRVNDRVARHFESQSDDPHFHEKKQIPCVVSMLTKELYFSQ
From the text: NIH Molecular Libraries Screening Centers Network [MLSCN]
NIH Chemical Genomics Center [NCGC]
PI Name: Dr. James Wells,
Dr. Enrique Perez-Paya, Dr.Janice Williams, Dr. Dennis Wolan, a person
The caspases (Cysteine Aspartyl Protease) comprise a related family of 14 dimeric proteases that are critical mediators of apoptosis (programmed cell death) and inflammation. The caspases represent an important class of drug targets for stroke, ischemia, cancer and inflammatory diseases. […] One goal of this project was to identify compounds that act as allosteric inhibitors via stabilizing the procaspase form of the enzyme. Previous work in Well's laboratory has shown that such allosteric inhibitors can be identified and these act by binding at the dimer interface of enzyme (Hardy, Lam et al., 2004).
The biochemical assay was configured using purified caspase 7 at a high enzyme concentration to promote formation of the homodimers and thus facilitate the identification of allosteric inhibitors. The overall goal was to identify reversible inhibitors with better drug-like properties than the currently available set of aspartyl-containing peptidomimetics that covalently bind the active site. Caspase 7 was assayed using the profluorescent substrate Ac-DEVD-AFC. After initiation of the assay with substrate the plates were rapidly read using an automated robotic system (Kalypsys, Inc.) to maintain consistent timing. A kinetic mode of detection was used where the initial rate was collected (estimated final product formation was ~10%). Compounds were screened as a concentration-titration series that ranged from 57 uM to 0.7 nM. Below is the protocol used for caspase 7.
NCGC Assay Protocol Summary:
Caspase 7 was prepared in buffer (50 mM HEPES pH 7.5, 50 mM KCl, 200 mM NaCl, 10 mM DTT, 0.1% CHAPS) at a concentration of 66.6 nM and 3 uL was dispensed to all wells using black solid Kalypsys 1536-well plates. 20 nL of DMSO containing compounds was added using a pin-tool (Kalypsys Inc.) to columns 5-48. Then 20 nL of DMSO solution from a control plate was added to columns 1-4. Controls were: Column 1, 16 point titration with each concentration in duplicate (1:1 dilutions in DMSO; final starting concentration was 57 uM) of the caspase 7 inhibitor Ac-DEVD-CHO (Alexis Biochemicals); Column 2, a 16 point titration with each concentration in duplicate of the free AFC fluorophore prepared in DMSO (Alexis Biochemicals), final starting was 40 uM; Column 3 neutral (DMSO only) control; Column 4: DMSO alone, to serve as a negative control (no substrate was added). Then 1 uL of 20 uM the substrate Ac-DEVD-AFC (Alexis Biochemicals) prepared in the same buffer was dispensed to all wells except columns 2 and 4 and the plates were immediately transferred (< 1 min) to the Viewlux. The plates were then exposed using 405 nm excitation/520 nm emission filters for 4 sec and read at 20 sec intervals for 3 min. Final enzyme concentration was 50 nM and the final substrate concentration was 5 uM.
Concentration-response curves were fitted to the data calculated from slope of the linear regression of fluorescent intensity versus time (the rate). The concentration-effect curves were then classified based on curve quality (r2), response magnitude and degree of measured activity. […] Inconclusive compounds had appreciable concentration-dependent effects on both the measured rate and the interpolated basal fluorescence intensity at the start of the reaction but where the basal fluorescent intensity was marginal (e.g. < 10-fold). Inconclusive compounds also encompass highly fluorescent compounds (>100-fold increases in fluorescent intensities values relative to controls) where artificial concentration-dependent decreases in the rate occurred at high compound concentrations due to fluorescent interferences.
Keywords: Caspase 7, proteases, profluorescent, MLSMR, MLSCN, NIH Roadmap, qHTS, NCGC
For Clc1ccc(C=NC23CN4CN(CN(C4)C2)C3)cc1, the “activity change, negative = inhibition” value was 0.219% (inactive).
In the case of C=C1C(=O)C23C(O)C1CCC2[C@]12COC3(O)C(O)C1C(C)(C)CC[C@H]2O (stereo partly drawn), the “activity change, negative = inhibition” value is reported as -5.51% (inactive).
With COc1ccc(CCC(=O)c2c(O)cc(OC3OC(CO)C(O)C(O)C3O[C@@H]3OC(C)C(O)C(O)C3O)cc2O)cc1O (stereo partly drawn) the “activity change, negative = inhibition” value was 0.803% (inactive).
Cn1c(N)c(C(=O)COC(=O)c2cc(C(F)(F)F)nc3c(C(F)(F)F)cccc23)c(=O)n(C)c1=O was tested, and the “activity change, negative = inhibition” value was 1.07% (inactive).
With C/C=C(/C)C(=O)OC1Cc2c(ccc3ccc(=O)oc23)OC1(C)C (stereo not drawn) the “activity change, negative = inhibition” value was 1.54% (inactive).
CC(C)C1=CC2=CC[C@@H]3[C@](C)(CO)CCC[C@]3(C)C2CC1 (stereo partly drawn) was tested, and the “activity change, negative = inhibition” value was -1.8% (inactive).
In the case of CCC(Oc1ccccc1)C(=O)NCc1cccnc1 (stereo not drawn), the “activity change, negative = inhibition” value is reported as -0.0605% (inactive).
Clc1ccc(C2[C@H]3CN(CC4CCCCC4)[C@H](c4ccccc4)C34CC2(c2cccnc2)C4)cn1 (stereo partly drawn) was tested, and the “activity change, negative = inhibition” value was -2.48% (inactive).
For O=C(O)c1c(Br)c(Br)c(Br)c(Br)c1C1c2ccc(O)cc2Oc2cc(O)ccc21, the Potency was 3.98 µM (active).
CCCc1nc2c(C)cc(-c3nc4ccccc4n3C)cc2n1Cc1ccc(-c2ccccc2C(=O)O)cc1 was tested, and the “activity change, negative = inhibition” value was -5.24% (inactive).
In the case of C/C(=N\O)C1(C)N(O)C(C)(C)C(c2ccc(Br)cc2)=[N+]1[O-] (stereo not drawn), the “activity change, negative = inhibition” value is reported as 0.703% (inactive).
With O=C(Nc1cccc(-c2nnc(-c3ccccc3)o2)c1)C1CCCO1 (stereo not drawn) the “activity change, negative = inhibition” value was -0.105% (inactive).
CCOC(=O)c1c(-n2cnnn2)sc(C)c1C was tested, and the “activity change, negative = inhibition” value was 0.213% (inactive).
For O=C(O)C(O)[C@@](O)(Cc1ccc(O)cc1)C(=O)O (stereo partly drawn), the “activity change, negative = inhibition” value was 0.744% (inactive).
With COc1cccc(OCC(O)CN2CCN(CCO)CC2)c1 (stereo not drawn) the “activity change, negative = inhibition” value was 0.0001% (inactive).
C[C@@H]1O[C@@H](OC[C@H]2O[C@@H](Oc3c(-c4cccc(O)c4O)oc4cc(O)cc(O)c4c3=O)[C@H](O)[C@@H](O)[C@@H]2O)[C@H](O)[C@H](O)[C@H]1O was tested, and the “activity change, negative = inhibition” value was -1.32% (inactive).
In the case of COc1ccc(CCN=C2SCC(=O)N2C)cc1OC, the “activity change, negative = inhibition” value is reported as -1.75% (inactive).
Cc1cc(C)c(C)c(S(=O)(=O)Nc2ccc(O)cc2)c1C was tested, and the “activity change, negative = inhibition” value was 0.495% (inactive).
In the case of COc1ccc(N2C(=O)C3CCCN3C2c2cc(OC)c(OC)cc2OC)cc1 (stereo not drawn), the “activity change, negative = inhibition” value is reported as -1.73% (inactive).
For O=C(OCc1nnc(-c2ccccc2)o1)c1ccc2c(c1)C(=O)N(CCc1ccccc1)C2=O, the “activity change, negative = inhibition” value was -1.28% (inactive).
Cc1cccc(-n2c(O)c(C=Nc3ccccc3N)c(=O)[nH]c2=O)c1 was tested, and the “activity change, negative = inhibition” value was -4.62% (inactive).
In the case of CC[C@@H]1Cc2cc(O)ccc2C2=C1c1ccc(O)cc1C[C@H]2CC, the “activity change, negative = inhibition” value is reported as -8.12% (inactive).
In the case of CC(C)(O)CCC(O)[C@@](C)(O)C1CC[C@]2(O)C3=CC(=O)C4CC(O)C(O)C[C@]4(C)C3CC[C@]12C (stereo partly drawn), the “activity change, negative = inhibition” value is reported as 2.51% (inactive).
CCOC(=O)C1CCCN(C(=O)c2ccc(CS(=O)(=O)c3ccc(Br)cc3)o2)C1 (stereo not drawn) was tested, and the “activity change, negative = inhibition” value was -1.53% (inactive).
Cc1ccc2nc(S(=O)(=O)O)[nH]c2c1 was tested, and the “activity change, negative = inhibition” value was -1.75% (inactive).
O=C(CC1CCCCC1)Nc1c2c(nn1-c1ccc(F)cc1)CS(=O)(=O)C2 was tested, and the “activity change, negative = inhibition” value was -1.72% (inactive).
For CC1(C)C=CC(=O)[C@]2(C)C1CC(=O)[C@]1(C)C2CC[C@@]2(C)C(c3ccoc3)OC(=O)C3OC321 (stereo partly drawn), the “activity change, negative = inhibition” value was -0.171% (inactive).
With COC(=O)C1=C(N)Oc2cc(C)oc(=O)c2C1c1cccnc1 (stereo not drawn) the “activity change, negative = inhibition” value was 1.77% (inactive).
With O=C(NCc1ccccn1)c1cc2ccccc2oc1=O the “activity change, negative = inhibition” value was -0.481% (inactive).
With Nc1ncnc2c1ncn2C1CC(O)C(CO)O1 (stereo not drawn) the activity change, negative = inhibition was “inactive”.
With COC(=O)[C@@H]1C[C@@]2(O)[C@@H](O)[C@@H](O)[C@@H](O)C[C@H]2N1Cc1ccc(C)s1 the “activity change, negative = inhibition” value was -1.65% (inactive).
For CCCCCNC(=O)Cc1ccc(OC)cc1, the “activity change, negative = inhibition” value was -1.53% (inactive).
CCOC(=O)Cn1c(=O)oc2cc(S(=O)(=O)N(C)Cc3ccco3)ccc21 was tested, and the “activity change, negative = inhibition” value was -0.862% (inactive).
With O=C(c1cccs1)N1CCN(Cc2ccc3c(c2)OCO3)CC1 the “activity change, negative = inhibition” value was 1.48% (inactive).
In the case of CN(C)CCSS(=O)(=O)O, the activity change, negative = inhibition is reported as -1.05% [at 11.5 µM] (inactive).
COc1cccc(OC)c1C(=O)Nc1nnc(C(C)C)s1 was tested, and the “activity change, negative = inhibition” value was 0.483% (inactive).
COc1ccc(OCc2cccc(C(=O)N3CCCC3)c2)cc1 was tested, and the “activity change, negative = inhibition” value was -1.42% (inactive).
For CC(=O)OC(C(=O)NC1CCCCC1)c1ccccc1 (stereo not drawn), the “activity change, negative = inhibition” value was 0.612% (inactive).
Cc1nc2cc(-c3ccc(F)cc3)nn2c(N2CCOCC2)c1C was tested, and the “activity change, negative = inhibition” value was -1.05% (inactive).
For Cc1cccc(NC(=O)CSc2nnc(CCCCCNC(=O)OC(C)(C)C)o2)c1C, the “activity change, negative = inhibition” value was -0.868% (inactive).
With Nc1nc2nc(Cl)[nH]c2c(=O)[nH]1 the “activity change, negative = inhibition” value was 1.16% (inactive).
In the case of N#CCC(=O)NC(=O)NCC1CC1, the “activity change, negative = inhibition” value is reported as -1.24% (inactive).
With Cc1ccccc1Nc1nnc(C)c(=O)[nH]1 the “activity change, negative = inhibition” value was -0.782% (inactive).
For CCC1=C(OC(=O)N(CC)CC)N2C(=O)OC(=NCCc3c[nH]c4ccccc34)[C@]2(C)[C@H]2C1=CC[C@H]1C(=O)N(CC)C(=O)[C@H]12, the “activity change, negative = inhibition” value was -2.47% (inactive).
For CO[C@H]1COC(=O)CCC[C@@H](C)[C@H](OC)COC(=O)[C@@H](C)NC(=O)C/C=C\[C@@H]1C, the activity change, negative = inhibition was 0.707% [at 11.5 µM] (inactive).
CC1CCc2c(sc(NC(=O)c3ccc(Cn4cc(Br)cn4)o3)c2C(N)=O)C1 (stereo not drawn) was tested, and the “activity change, negative = inhibition” value was -12.6% (inactive).
Cc1noc(C)c1CSc1nc2cc(S(=O)(=O)N3CCOCC3)ccc2o1 was tested, and the “activity change, negative = inhibition” value was 3.09% (inactive).
In the case of CN(C)CCCCNC(=O)c1ccc(Cc2nc3ccccc3[nH]2)cc1, the “activity change, negative = inhibition” value is reported as -0.141% (inactive).
In the case of COc1ccc(CC(=O)Nc2nc3n(n2)C(c2ccccc2)CC(=O)N3)cc1OC (stereo not drawn), the “activity change, negative = inhibition” value is reported as 0.956% (inactive).
In the case of COc1ccc(S(=O)(=O)N2CCCC2)c(C)c1C, the “activity change, negative = inhibition” value is reported as -0.0387% (inactive).
In the case of COc1ccc(S(=O)(=O)Nc2c(C)n(C)n(-c3ccccc3)c2=O)cc1, the “activity change, negative = inhibition” value is reported as 0.471% (inactive).
CCOC(=O)C1CCN(C(=O)COc2cc(C)c(Br)c(C)c2)CC1 was tested, and the “activity change, negative = inhibition” value was -3.71% (inactive).
For COc1cc(OC)c2c(c1Cl)OC1(C2=O)C(O)=CC(=O)CC1C (stereo not drawn), the “activity change, negative = inhibition” value was -1.66% (inactive).
CC(C)CN1CCc2nc(-c3ccccc3)c3c(c2C1)COC(C)C3 (stereo not drawn) was tested, and the activity change, negative = inhibition was -0.41% [at 11.5 µM] (inactive).
C=CCC(NCCCO)c1cccc(OC)c1OC (stereo not drawn) was tested, and the “activity change, negative = inhibition” value was -1.48% (inactive).
In the case of N#CCCN1CCN(S(=O)(=O)c2ccc(S(=O)(=O)N3CCCC3)cc2)CC1, the “activity change, negative = inhibition” value is reported as 0.676% (inactive).
With CC(=O)Oc1c2c(c3c(c1CC=C(C)C)O[C@@]14C(=CC5CC1C(C)(C)OC4(C/C=C(\C)C(=O)O)C5=O)C3=O)OC(C)(CCC=C(C)C)C=C2 (stereo partly drawn) the “activity change, negative = inhibition” value was -23.4% (inactive).
For OCCCNCc1ccccn1, the activity change, negative = inhibition was 0.29% [at 11.5 µM] (inactive).
With CCC(C)C(N)C1=NC(C(=O)NC(CC(C)C)C(=O)NC(CCC(=O)O)C(=O)NC(C(=O)NCCCCC2NC(=O)C(CC(N)=O)NC(=O)C(CC(=O)O)NC(=O)C(Cc3cnc[nH]3)NC(=O)C(Cc3ccccc3)NC(=O)C(C(C)CC)NC(=O)C(CCCN)NC2=O)C(C)CC)CS1 (stereo not drawn) (cyclo(DNK([Ile-Glu-Leu-X1])[Orn]IFH); configuration not given here) the “activity change, negative = inhibition” value was -1.11% (inactive).
For CN(CCOc1ccc(CC2SC(=O)NC2=O)cc1)c1ccccn1 (stereo not drawn), the “activity change, negative = inhibition” value was 1.57% (inactive).
CC(C)N(CCNC(=O)c1ccc(-n2c(=O)c(=O)[nH]c3ccccc32)cc1)C(C)C was tested, and the “activity change, negative = inhibition” value was 1.72% (inactive).
In the case of COC(=O)[C@@H]1C[C@@]2(O)[C@H](O)[C@H](O)[C@H](O)C[C@H]2N1Cc1ccc(C(C)(C)C)cc1, the “activity change, negative = inhibition” value is reported as -0.0221% (inactive).
In the case of CCCOc1ccc2c3c(c(=O)oc2c1OCCC)CCC3, the “activity change, negative = inhibition” value is reported as -4.43% (inactive).
